Only some compounds are listed: those with a hit (about 19% of all), similar ones and a draw of the others.
IL-1B inflam inh = qHTS for Inhibitors of Inflammasome Signaling: IL-1-beta AlphaLISA Primary Screen | THP-1 LPS/ATP IL-1B secretion, AlphaLISA, 16 h; hits give low values | 4.7% of 360,000 active | activity change, % at 57.5 µM; in the data active = activity change below about -50%; inconclusive = mostly about -30% to -49%
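Secreted IL-1B measured by AlphaLISA bead assay after 16 h compound exposure of THP-1 cells; compounds (final up to 57.5 uM) added 1 h before LPS (250 ng/mL) and ATP (1.25 mM) stimulation; lower signal means less secretion.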
HT1080 IDH1KD tx = qHTS for induction of synthetic lethality in tumor cells producing 2HG: qHTS for the HT-1080-IDH1KD cell line. HT-1080 IDH1 knockdown viability, ATP luminescence, 48 h. 2% of 360,000 active. AID 686971, 2013. Potency, µM (titrated, usually from 46.1 µM), inactives show top-dose activity, negative = toxicity, most hits filed as cytotoxic;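 also: potency is read from the fitted curve at half-maximal effect; 0% = DMSO wells and -100% = cell-free medium wells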
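Knockdown cells (IDH1KD HT-1080) received compounds 2 h after plating at 750 cells/well and were kept 48 h at 37 °C in 5% FBS RPMI. A CellTiter-Glo luminescence read gave % activity for curve fitting.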
ELG1 repair inh = qHTS screen for small molecules that inhibit ELG1-dependent DNA repair in human embryonic kidney (HEK293T) cells expressing luciferase-tagged ELG1; 2.3% of 330,000 active; AID 504467, 2011; HEK293T ELG1-luciferase reporter, luminescence, 16 h; DNA damage induced by 5-fluorouridine; Potency, µM (highest dose often 46.1 µM), inactives show at the highest dose activity change, negative = inhibition, actives largely listed as inhibitors; also: potency is read from the fitted curve at half-maximal effect; nearly all actives have a fitted effect of over 55% in size
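Cells (2,000 per well) received 5-fluorouridine plus test compound or DMSO and were incubated 16 hr at 37 °C, 5% CO2. Luciferase activity was read by luminescence 30 min after ONE-Glo addition; signal suppression marked inhibition of damage-induced ELG1 function.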
HT1080-NT tox = qHTS for induction of synthetic lethality in tumor cells producing 2HG: qHTS for the HT-1080-NT fibrosarcoma cell line; HT-1080-NT fibrosarcoma viability, CellTiter-Glo ATP luminescence, 48 h; Potency, µM (top dose mostly 46.1 µM), for the others: top-dose activity, negative = less viability, most hits filed as cytotoxic; 1.6% of 360,000 active;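 also: NT is the 2HG producing partner of a matched IDH1 knockdown line; potency is read from the fitted curve at half-maximal effect; 0% = DMSO-treated cells and -100% = media-only wells without cells; nearly all actives have a fitted effect of over 55% in size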
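HT-1080-NT fibrosarcoma cells (2HG-overproducing), 750 cells/well in RPMI with 5% FBS, dosed after 2 h and incubated 48 h at 37C. CellTiter-Glo luminescence normalized to DMSO and no-cell wells; concentration-response curves fitted and classed.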
TDP1 cell noCPT = qHTS for Inhibitors of human tyrosyl-DNA phosphodiesterase 1 (TDP1): qHTS in cells in absence of CPT; Potency, µM (top dose mostly 46.2 µM), inactives show at the highest dose activity change, negative = growth inhibition, hits mostly inhibitors; DT40 Tdp1-/- hTDP1 cells, no CPT, ATP luminescence, 48 h; 15% of 420,000 active; also: potency is read from the fitted curve at half-maximal effect; nearly all actives have a fitted effect of over 55% in size
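Camptothecin absent (DMSO only). Human TDP1-complemented DT40 knockout cells, 400 cells/well, 37 °C for minimum 48 hr; ATP measured via CellTiter-Glo, 30 min dark incubation, luminescence.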
DT40 TDP1 CPT = qHTS for Inhibitors of human tyrosyl-DNA phosphodiesterase 1 (TDP1): qHTS in cells in presence of CPT. chicken DT40 Tdp1-/-;hTDP1 cells + 20 nM CPT, ATP luminescence, 48 h. Potency, µM (series often up to 46.2 µM), for the others: top-dose activity change, negative = growth inhibition, usual class: inhibitors. 12% of 420,000 active. AID 686979, 2013; also: potency is read from the fitted curve at half-maximal effect; nearly all actives have a fitted effect of over 55% in size
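Cell growth measured by CellTiter-Glo luminescence after a minimum 48 h, 37 C compound exposure with 20 nM CPT in Tdp1-knockout DT40 cells stably expressing hTDP1, seeded 400/well; qHTS titration format.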
The depositor's hits bear a star; ? = inconclusive; nt = no result given. Unless noted, calls follow the shape of the dose curve; as a rule, active = well fitted curve in the direction sought with a large enough effect; inconclusive = small, poorly fitted or top-dose-only effect, or another doubt; inactive = no such curve, though single readings can be large; an effect the other way counts as inactive or inconclusive. Unless noted, % is scaled to controls: 0 for no effect and ±100 for the full control effect.

SMILES	IL-1B inflam inh	HT1080 IDH1KD tx	ELG1 repair inh	HT1080-NT tox	TDP1 cell noCPT	DT40 TDP1 CPT
O=C(CCN1C(=O)C2CCCCC2C1=O)Nc1nc(-c2ccccc2)cs1 (configuration not stated)	11.2	-3.1%	?	0.0%	?	?
COC(=O)C1CCN(c2ccc(Cl)nn2)CC1	-16.2	10.2%	4.2%	?	2.8%	4.6%
Cc1cccc(C)c1OCC(=O)N[C@@H](Cc1ccccc1)[C@@H](O)C[C@H](Cc1ccccc1)NC(=O)[C@H](C(C)C)N1CCCNC1=O	nt	nt	nt	nt	18.8µM*	7.94µM*
O=C(Nc1cccc(S(=O)(=O)NC2=NCCC2)c1)c1ccc(C(F)(F)F)cc1	-9.3	2.6%	?	-1.9%	?	?
COc1ccc(S(=O)(=O)N2CCOC2CNC(=O)C(=O)NCCc2ccc(OC)c(OC)c2)cc1 (configuration not stated)	0.0	-10.4%	?	-2.4%	?	16.4µM*
COc1ccc(CNC(=O)CN2CCN(c3ccc(F)cc3)CC2)cc1	-1.9	0.0%	-27.7%	4.6%	-4.9%	-4.4%
CN(Cc1nc2ccccc2c(=O)[nH]1)C(=O)COc1ccccc1Cc1ccccc1	17.0	?	-17.0%	-25.4%	?	?
O=S(=O)(c1ccccc1)c1nc(-c2ccccc2Cl)oc1N1CCCCCC1	nt	nt	nt	nt	20.6µM*	?
O=C(Cn1c(=O)n(-c2ccc(F)cc2)c(=O)c2sc3ccccc3c21)N1CCCC1	nt	nt	nt	nt	-20.1%	-5.8%
O=C(Nc1cccc(Cl)c1)c1nc[nH]c1C(=O)Nc1ccccc1F	11.1	12.0%	nt	17.2%	7.31µM*	4.11µM*
NS(=O)(=O)c1cc(C(=O)N2CCNC(=O)C2)ccc1Cl	18.1	0.0%	?	5.2%	17.3%	1.0%
CCN(CC)C(=O)CSc1nc2ccc(NC(=O)CSc3nnc(N)s3)cc2s1	-13.1	-0.7%	0.6%	1.2%	?	?
O=C(O)c1ccc2c(c1)S(=O)(=O)c1ccccc1C2=O	8.5	-0.9%	4.4%	1.0%	-3.7%	4.4%
O=C(C[C@H]1C/C=C\CCCC(=O)OC[C@H]2CCCN2C1=O)NCCO	4.5	-4.3%	?	2.7%	6.7%	-27.1%
CC(=O)c1ccc(N2CCN(CC(=O)N(C3CC3)C3CCS(=O)(=O)C3)CC2)c(F)c1 (configuration not stated)	10.8	-2.2%	12.1%	5.7%	2.2%	-1.8%
O=C(COC(=O)c1ccc(NS(=O)(=O)c2cccs2)cc1)NCc1ccco1	7.6	8.2µM*	-25.9%	9.2µM*	2.91µM*	4.11µM*
Cc1cc(C)n2nc(-c3ccc(F)cc3)cc2n1	22.9	0.3%	nt	-1.7%	-21.2%	-20.8%
COc1ccc(CN2CCC(C(=O)NC(C)c3cccc4ccccc34)CC2)cc1 (configuration not stated)	-21.4	-14.2%	nt	-16.3%	?	?
COc1ccccc1CNC(=O)C1(c2cccs2)CCOCC1	nt	nt	nt	nt	?	-26.2%
COc1ccc(OC)c(Nc2nc(N)c([N+](=O)[O-])c(N3CCOCC3)n2)c1	?	0.0%	?	-2.9%	?	?
CC1(C(=O)NC2CCCC2)CCC(=O)N1CCOc1ccccc1 (configuration not stated)	-10.4	5.5%	nt	22.1%	5.0%	1.4%
NC(=O)c1ccc2c(c1)S(=O)(=O)c1ccccc1C2=O	16.5	17.0%	0.0%	13.3%	16.4µM*	-26.1%
CNS(=O)(=O)c1ccc(Oc2ccc(S(=O)(=O)NC)cc2)cc1	-6.7	-11.5%	?	-12.5%	?	14.6µM*
COc1ccc(-c2nn(-c3ccccc3)cc2CN(C)CCn2ccnc2C)c(F)c1	?	-4.7%	-4.1%	0.0%	?	18.4µM*
COc1cccc(-c2cnc3c(NC=O)cc(-c4cc(C)c(O)c(C)c4)cn23)c1	25.2	?	nt	?	4.61µM*	3.66µM*
SMILES	IL-1B inflam inh	HT1080 IDH1KD tx	ELG1 repair inh	HT1080-NT tox	TDP1 cell noCPT	DT40 TDP1 CPT
O=C(Cc1cccnc1)N[C@@H]1CC[C@H](CCn2cc(Cc3ccccc3)nn2)O[C@@H]1CO	-7.0	9.7%	nt	21.6%	-0.8%	-4.7%
COc1ccc(N(CC(=O)N/N=C/c2ccc3c(c2)OCO3)S(=O)(=O)c2ccccc2)cc1	nt	nt	9.9%	nt	nt	nt
CC1=CC2=NC(=O)/C(=C\c3cccn3CCOc3ccc(C)c(C)c3)C(=N)N2O1	-60.2*	-5.0%	18.4µM*	-11.1%	?	?
COc1cccc(NC(=O)Cn2cc(C#N)c3ccccc32)c1	38.0	-4.5%	-1.7%	-9.3%	-25.0%	-27.5%
CC1(C)CC(N(Cc2ccc(F)cc2)C(=O)c2ccc(F)cc2)CCO1 (configuration not stated)	-14.3	5.7%	?	4.8%	?	-21.9%
CCN(CC)S(=O)(=O)c1ccc(S(=O)(=O)N2CCCC(C(=O)NC3CC3)C2)cc1 (configuration not stated)	18.8	-1.6%	-22.2%	-2.6%	5.8µM*	1.3µM*
O=S(=O)(NCCN1CCOCC1)c1cc(Cl)c(Cl)cc1Cl	-1.6	0.0%	-7.1%	-5.0%	-6.2%	-13.8%
CCn1c2ccccc2c2cc(/C=N/NC(=O)c3cc(O)cc(O)c3)ccc21	-105.9*	?	?	?	?	-21.9%
COc1ccc(N=C2SC(CC(=O)Nc3ccccc3)C(=O)N2Cc2ccccn2)cc1 (configuration not stated)	-67.0*	-8.2%	?	-26.7%	23.1µM*	29.1µM*
O=C(COc1coc(CN2CCN(c3ccc(F)cc3)CC2)cc1=O)NC1CCCC1	1.3	4.8%	-11.1%	12.8%	?	?
CC(C)CNC(=O)C1CCN(S(=O)(=O)c2ccc3c(c2)OCCO3)CC1	19.3	4.4%	27.2%	2.8%	?	-2.0%
Cc1ccc(CNC(=O)CSc2nc(=O)[nH]c3c2CCCC3)cc1	nt	nt	nt	nt	2.0%	3.5%

Screening data (PubChem)
